This is one part of a sample in which hits are shown more often than they occur.
KDM5B inh – KDM5B demethylase inhibition. AID 1347165. hit rate 2.6% among 220,000. Q9UGL1. KDM5B demethylase, FDH-coupled NADH fluorescence (FDH is formaldehyde dehydrogenase). Potency, µM (highest dose often 57.7 µM), most hits filed as inhibitors; active = well fitted inhibition curve with a large enough effect; also: nearly all actives have a fitted effect of over 70% in size
Target sequence (Q9UGL1 whole entry, looked up): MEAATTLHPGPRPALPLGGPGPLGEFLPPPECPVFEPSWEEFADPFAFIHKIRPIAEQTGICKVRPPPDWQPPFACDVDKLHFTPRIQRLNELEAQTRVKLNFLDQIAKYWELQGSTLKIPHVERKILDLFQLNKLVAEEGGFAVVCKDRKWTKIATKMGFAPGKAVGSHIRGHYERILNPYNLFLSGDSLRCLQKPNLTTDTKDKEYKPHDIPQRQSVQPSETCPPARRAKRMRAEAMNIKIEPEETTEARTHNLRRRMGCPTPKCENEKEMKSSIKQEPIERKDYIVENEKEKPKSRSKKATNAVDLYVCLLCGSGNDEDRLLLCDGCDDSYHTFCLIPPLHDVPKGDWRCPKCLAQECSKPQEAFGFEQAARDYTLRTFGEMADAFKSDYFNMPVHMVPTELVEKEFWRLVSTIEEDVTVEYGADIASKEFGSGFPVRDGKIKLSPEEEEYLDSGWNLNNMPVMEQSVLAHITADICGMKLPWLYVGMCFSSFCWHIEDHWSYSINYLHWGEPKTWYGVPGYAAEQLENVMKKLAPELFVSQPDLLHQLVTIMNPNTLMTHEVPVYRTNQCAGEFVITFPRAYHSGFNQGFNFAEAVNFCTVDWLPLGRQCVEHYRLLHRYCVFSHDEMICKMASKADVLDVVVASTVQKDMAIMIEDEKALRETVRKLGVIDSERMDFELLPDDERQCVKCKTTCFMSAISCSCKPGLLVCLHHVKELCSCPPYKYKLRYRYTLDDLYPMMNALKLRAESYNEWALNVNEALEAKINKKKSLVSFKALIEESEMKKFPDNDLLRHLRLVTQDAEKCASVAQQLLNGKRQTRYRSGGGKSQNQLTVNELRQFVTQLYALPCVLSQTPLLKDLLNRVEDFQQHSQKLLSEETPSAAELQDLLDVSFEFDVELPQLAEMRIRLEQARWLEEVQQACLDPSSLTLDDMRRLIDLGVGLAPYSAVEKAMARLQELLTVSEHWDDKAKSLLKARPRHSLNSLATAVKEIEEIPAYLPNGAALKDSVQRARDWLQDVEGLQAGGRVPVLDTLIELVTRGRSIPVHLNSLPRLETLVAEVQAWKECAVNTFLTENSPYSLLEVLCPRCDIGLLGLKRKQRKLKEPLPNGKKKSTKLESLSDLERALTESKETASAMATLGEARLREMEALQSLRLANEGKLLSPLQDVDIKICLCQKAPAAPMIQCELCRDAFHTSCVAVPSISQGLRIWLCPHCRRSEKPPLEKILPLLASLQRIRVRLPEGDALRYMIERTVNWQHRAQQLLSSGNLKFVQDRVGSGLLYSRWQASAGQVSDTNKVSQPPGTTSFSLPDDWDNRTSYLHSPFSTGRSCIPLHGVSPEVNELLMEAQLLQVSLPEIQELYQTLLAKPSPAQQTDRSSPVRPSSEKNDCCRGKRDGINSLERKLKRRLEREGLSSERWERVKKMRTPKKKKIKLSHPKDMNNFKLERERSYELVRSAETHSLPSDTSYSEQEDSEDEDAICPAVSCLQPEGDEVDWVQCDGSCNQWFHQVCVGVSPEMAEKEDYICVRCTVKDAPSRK
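Compound dilutions met 200 nM (final) KDM5BΔAP for 10 min at room temperature before substrate addition. The substrate mix held 12.5 µM H3K4me3 with cofactors 25 µM α-ketoglutarate and 50 µM Fe²⁺. NADH signal gain over 30 min defined activity.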
Each line names hits and unclear results; the compound was inactive in the other large screens.

CCCCCCCCCCOC(=O)C[N+](C)(C)Cc1ccccc1	none
CCOc1ccc(S(=O)(=O)Nc2nc3ccccc3nc2N2CCC(O)CC2)cc1	none
Cc1cnc(C(=O)N2CCC(N3C(=O)C4(CCCCC4)C3c3ccccc3)CC2)cn1 (stereo not drawn)	none
Cc1cnc(CC2CCCN(C(=O)Cc3ccccc3)C2)n1C(C)C (stereo not drawn)	none
CN(Cc1ccc(C(=O)NCC(F)(F)F)cc1)C(=O)CCc1ccccc1	none
C=CCO[C@@H]1C[C@H]2C(=O)Nc3ccc(-c4ccc(F)cc4F)cc3C(=O)N2C1	none
COC(=O)CN1CCN(c2nc3c(c(=O)[nH]c(=O)n3C)n2Cc2ccc(Cl)cc2)CC1	none
CCN(C(=O)Cn1cc(C(=O)OC)c2ccccc21)c1ccccc1	none
ClC(Cl)(Cl)C1=NC(C(Cl)(Cl)Cl)N=C(c2ccccc2)N1 (stereo not drawn)	none
O=C(c1cccnc1)N1CCC(OC2CCN(Cc3cccnc3)CC2)CC1	none
COc1ncc(-c2ccc3ncn(C4CC4)c(=O)c3n2)cn1	KDM5B inh 31.6µM
COCc1nc(C2CCCN(C(=O)Cc3cccc(F)c3)C2)no1 (stereo not drawn)	none
Fc1cccc(CN2CCNc3cc(Nc4ccccc4)ncc3C2)c1	none
Cc1cc(C)c(CNC(=O)c2nc(-c3cccc(CO)c3)cc3c2ccn3C(C)C)c(=O)[nH]1	none
Cc1cccc(Nc2nc(N)nc(CN3CC[C@@](O)(C4CCC4)[C@H](C)C3)n2)c1	none
CCCNC(=O)/C(C#N)=C/c1c[nH]c2ccccc12	none
N#CCc1nc(-c2ccc3c(c2)OCCO3)cs1	none
Cc1ccc(-c2nnc([C@H]3CCN(C4CCC4)C3)o2)cc1	KDM5B inh 32µM
Cc1ccc(NC(=O)c2cc(-c3cccnc3)nc3c(C)cccc23)nc1	none
COCc1ccc2c(c1)c(OC(C)(C)C(=O)NCCN(C)C)nn2Cc1ccccc1	KDM5B inh 31.6µM
COc1ccc2cc(CNC(=O)CNC(=O)c3ccccc3)ccc2c1	none
C/C(=N\NC(=O)Cc1cccc2ccccc12)c1cccc(NC(=O)c2ccc(Cl)cc2)c1	none
CN1CCN(C)c2cc(-c3ccc(N4CCOCC4)cc3)ncc2C1	KDM5B inh 40µM
CN(C)C(=O)c1ccc(-c2cnc3[nH]cc(CC(=O)N4CCOCC4)c3c2)cc1	none
Cc1ccc(C)c(C(=O)NCc2nnc3ccc(-c4ccc(C)c(C)c4)nn23)c1	KDM5B inh 14µM
C=CCNC(=O)c1ccccc1NC(=O)c1cnccn1	none
Cc1ccc(NC(=O)C2CCCN(C(=O)c3ccccc3)CCC(=O)NCC2)cc1 (stereo not drawn)	none
NC(=O)C1CCN(C(=O)Cn2ccc3cc(Br)ccc32)CC1	none
CN1CCC2(C1)CN(CC1CCOCC1)c1ccc(C(=O)NCCOc3ccccc3)cc12 (stereo not drawn)	KDM5B inh 22µM
CCCCCOc1ccc2c(C)c(CCCCC)c(=O)oc2c1	none
CC(=O)NC1(C)CCN(Cc2ccccc2-c2ccc3c(ccn3C)c2)C1 (stereo not drawn)	KDM5B inh 35µM
O=C(OCC(=O)N1CCC(c2ccccc2)=N1)c1cc2c(s1)CCCC2	none
O=C(Nc1cccc(Cl)c1F)N1CCC(OC2CCN(Cc3ccccc3)CC2)CC1	none
CCCc1nc(C(=O)N2CCCCC2C(=O)OCC)cs1 (stereo not drawn)	none
N#Cc1cccc(OCC(=O)Nc2ccccc2)c1	none
Cc1noc(C)c1S(=O)(=O)Nc1cccc(C(F)(F)F)c1	none
CCC(C)NC(=O)COc1ncnc2ccccc12 (stereo not drawn)	none
COc1ccc(C(=O)N2CCOCC3(CN(Cc4ccccc4)C3)C2)cc1	none
COc1ccccc1[C@@H]1CN(C(=O)CCc2scnc2C)C[C@H]1C(=O)O	none
COc1ccc(Nc2cc(C)nc3nc(-c4ccc(C)cc4)nn23)c(OC)c1	none
Cc1cnc(C(=O)Oc2ccc(C(C)(C)C)cc2C)cn1	none
Cc1cc(C)cc(NC(=O)Cn2ccn3nc4c(c3c2=O)CCCC4)c1	KDM5B inh 35µM
COc1ccc(-c2nccn3cc(C(=O)NCCN4CCCCC4)nc23)cc1	KDM5B inh 20µM
COc1ccc(NC(=O)N2CCCC(Cn3cnc4cccnc43)C2)c(C)c1 (stereo not drawn)	none
Nc1nc(COc2ccccc2C(=O)NCc2ccccc2)nc(Nc2ccc(F)cc2)n1	none
CCOc1ccc2cc(C(=O)N3CCC(N4CCCCC4)CC3)[nH]c2c1	none
c1ccc(CC2CNC2)cc1	none
COc1ccccc1N1CCN(c2ncc3c(n2)CCCC3=O)CC1	none
CCC(C)NC(=O)CCNC(=O)c1ccc2nc(C)c(C)nc2c1 (stereo not drawn)	none
CCCCCNC(=O)Cc1csc2nc(C)c(-c3cc(C)n(-c4cccc(C)c4C)n3)c(=O)n12	KDM5B inh 32µM
CCCN(CC1CCOC1)S(=O)(=O)c1ccc(F)c(C)c1 (stereo not drawn)	none
COc1cccc(-c2nc3cnccn3c2NCCC(=O)N2CCN(C)CC2)c1	KDM5B inh 28.2µM
CC1=NS(=O)(=O)N(C)C=C1C(=O)OCc1nc(-c2cccc(Cl)c2)no1	none
CC(C)C[C@@H](NC(=O)C1=C[C@@H](NC(=O)c2cccnc2)[C@@H](O)[C@H](O)C1)C(N)=O	none
COc1ccc(OCC(=O)N2CCN(C(=O)c3cccc(OC)c3)CC2)cc1	none
O=C(c1ccccc1)N(Cc1ccco1)Cc1cccs1	none
COc1cc(/C=C(/C#N)c2ccccc2)ccc1OCCOc1ccccc1	none
CCCN1CCN(CCNC(=O)c2cn3ccnc(-c4ccc(OC)cc4)c3n2)CC1	KDM5B inh 20µM
COCCn1cnc2ccc(-c3ccccc3C)nc2c1=O	none
COC[C@H]1NC(=O)CC[C@H]1C(=O)Nc1ccc(N2CCOCC2)cc1	none
COc1cncc(N2CC3(COCC(=O)N(Cc4cccc(OC(F)(F)F)c4)C3)C2)c1	KDM5B inh 28µM
Cc1ccc(CNC(=O)CSc2n[nH]c(N)n2)cc1F	none
O=C(NCc1cccs1)C1(c2cccc(C(F)(F)F)c2)CCOCC1	none
Cc1ncsc1C(=O)N1CCCn2nc(C)c(-c3ccccc3-c3ccccc3)c21	none
O=C(c1ccc2c(c1)OCO2)N1CCC(c2nnc3n2CCNC3)CC1	KDM5B inh 50.1µM
CCN(Cc1noc(CC(C)C)n1)C(=O)c1cnc(-c2ccccn2)[nH]c1=O	KDM5B inh 7.94µM
CC(C)N1CCN(C(=O)[C@@]23CCCC[C@H]2N(C)C(=O)CC3)CC1	none
CCOC(=O)N1CCC(NC(=O)c2ccccc2C(=O)O)CC1	none
Cc1nc(CN2Cc3nc(-c4ccccc4F)ccc3OCC2=O)cs1	none
Clc1ccc(N/N=C/C(Br)=C/c2ccccc2)cc1	none
COc1ccccc1OCc1cc(C(=O)NCC2COCCO2)n[nH]1 (stereo not drawn)	none

Screening data as filed in PubChem.
